{"source": "ChEMBL document CHEMBL3988442", "about": "“University of Dundee, Small-Polar-MMV Screening Library” (2021)", "note": "The campaign covered roughly 48,000 compounds. About 13,000 (27%) showed an effect of 50% or more. This is one part of the list."}
{"system": "Wolbachia pipientis", "test": "Anti-Wolbachia Cell-Based Screen", "type": "functional", "design": "scale not given: in the data most compounds retested in dose-response had high values", "conditions": "5 µM", "units": {"Percent Effect": "%"}}
{"molecule": "Cc1cccc(S(=O)(=O)NC(=O)c2ccc3c(c2)nnn3C)c1", "Percent Effect": -16.64}
{"molecule": "CCn1nc(C)cc1C(=O)NCc1nc(C)cc(C)n1", "Percent Effect": -9.292}
{"molecule": "Cc1[nH]ncc1C(=O)N1CCOC(c2cccs2)C1", "note": "(stereo not given)", "Percent Effect": 6.058}
{"molecule": "Cc1cc(C[C@@H]2CCC[C@H]2NCc2cc(F)ccc2F)on1.O=C(O)CC(O)(CC(=O)O)C(=O)O", "Percent Effect": 83.79}
{"molecule": "OCCC1CN(c2ncnc3[nH]cnc23)CCN1Cc1ccccc1", "note": "(stereo not given)", "Percent Effect": -15.48}
{"molecule": "CO[C@@H]1CC[C@H]2[C@H]1OCCN2C(=O)c1ccco1", "Percent Effect": -5.889}
{"molecule": "COc1ccc(-n2ccc(CNCc3ccc(OC)c(O)c3)n2)cc1", "Percent Effect": -11.8}
{"molecule": "O=C(NC[C@@H]1CCCO1)c1cccnc1N1CCCC1c1ccccn1", "note": "(stereo not given in full)", "Percent Effect": 123.2}
{"molecule": "O=C(COC(=O)Cc1cccs1)NCc1cccc(NC(=O)C2CC2)c1", "Percent Effect": 2.841}
{"molecule": "Cc1cc(C(=O)N2CCCN(Cc3nccn3C)CC2)no1", "Percent Effect": 89.63}
{"molecule": "CCc1ccc(O)c(C(=O)NC2CCN(Cc3ccncc3)CC2)c1", "Percent Effect": 19.96}
{"molecule": "COCCNC(=O)[C@@H]1C[C@H]2[C@H](CCN2c2cc(OC)ncn2)O1", "Percent Effect": 102.9}
{"molecule": "CCOc1ccc(S(=O)(=O)NCc2cccnc2N(C)C)cc1", "Percent Effect": -21.99}
{"molecule": "Cc1cccc(N2CCN(CCCNC(=O)c3nccn3C)CC2)c1", "Percent Effect": 29.8}
{"molecule": "CCNc1ccnc(NCC2CNCCO2)n1", "note": "(stereo not given)", "Percent Effect": -11.04}
{"molecule": "O=C(c1cnc(-c2noc3cc(N4CCCC4)ccc23)s1)N1CCCC1", "Percent Effect": 0.8579}
{"molecule": "CCC(=O)N1CC[C@H](O)[C@@H]1Cc1ccccc1", "Percent Effect": 99.45}
{"molecule": "CCn1cnnc1Cc1nc2c([nH]1)CC(c1ccc(Cl)cc1)CNC2=O", "note": "(stereo not given)", "Percent Effect": 5.995}
{"molecule": "CN(C)C(CNS(=O)(=O)c1cc(F)ccc1F)c1cccn1C", "note": "(stereo not given)", "Percent Effect": 10.84}
{"molecule": "Cc1ncnc2c1CCN(C(=O)N(C)C)CC2", "Percent Effect": 95.78}
{"molecule": "CC(C(=O)NC1CC1)S(=O)(=O)Cc1csc(-c2cccs2)n1", "note": "(stereo not given)", "Percent Effect": -10.04}
{"molecule": "CCN(C(C)=O)c1nc(CN2CCN(c3nccs3)CC2)cs1", "Percent Effect": -119}
{"molecule": "OC(CN(Cc1ccccc1)Cc1ccncc1)c1ccco1", "note": "(stereo not given)", "Percent Effect": 6.092}
{"molecule": "Cn1nnnc1SCCNC1CCN(c2ccc3c(c2)OCO3)CC1", "Percent Effect": -18.49}
{"molecule": "Cc1cc(C)n(CC2CCCCN2CCCS(=O)(=O)N(C)C)n1", "note": "(stereo not given)", "Percent Effect": 4.04}
{"molecule": "Cc1nc(CN2CCCN(C(=O)C(C)OCC3CC3)CC2)cs1", "note": "(stereo not given)", "Percent Effect": 0.6409}
{"molecule": "Cc1cnn(CCCNC(=O)C2CCCCN2Cc2cccnc2)c1", "note": "(stereo not given)", "Percent Effect": 8.943}
{"molecule": "O=c1n(CC2CCCO2)nc(CC2CCNCC2)n1-c1ccccc1", "note": "(stereo not given)", "Percent Effect": -2.06}
{"molecule": "NC1CCN(c2nccn3c(=O)[nH]nc23)CC1", "Percent Effect": 124.1}
{"molecule": "CC(=O)N1CCc2c(nc(-c3cccnc3)nc2N(C)CC(O)CO)C1", "note": "(stereo not given)", "Percent Effect": -2.171}
{"molecule": "CCOc1cc(C)nc(N2CCN(C(=O)c3cc(Cl)c[nH]3)CC2)n1", "Percent Effect": 4.417}
{"molecule": "COc1cccc(CNc2cnn(CC(F)F)c2)c1", "Percent Effect": 110.9}
{"molecule": "CC(C)CCC(C)NC(=O)c1ccc(OCC(N)=O)cc1", "note": "(stereo not given)", "Percent Effect": -5.752}
{"molecule": "CCCC(O)CN1CC(C)(C)CN(C(=O)c2ccccc2)CC1=O", "note": "(stereo not given)", "Percent Effect": 122.4}
{"molecule": "CCOC(=O)c1nnc2ccccc2c1N1CCN(C(C)C)CC1", "Percent Effect": -0.1532}
{"molecule": "CC(C)N1CCC2(CCCN(Cc3ccc(F)cc3)C2=O)C1", "note": "(stereo not given)", "Percent Effect": -24.02}
{"molecule": "CC(C)(C)c1ncc(CNc2ccn(CCc3ccncc3)n2)s1", "Percent Effect": 6.667}
{"molecule": "CCc1n[nH]c(C2CN(C(=O)CCn3ccccc3=O)CCO2)n1", "note": "(stereo not given)", "Percent Effect": 105.3}
{"molecule": "CCOC(=O)c1sc(NC(=O)C(C)C)c(C#N)c1C", "Percent Effect": 157.4}
{"molecule": "CC(=O)N1CCO[C@@H]2CN(C(=O)c3ccc4ncccc4c3)CC[C@@H]2C1.O=C(O)C(F)(F)F", "Percent Effect": -0.4432}
{"molecule": "Cc1cncc(C(=O)N2CCN(c3cnn(C)c(=O)c3)CC2)c1", "Percent Effect": -23.7}
{"molecule": "COCCN1C(=O)CC[C@]12CC[C@@H](NCc1nccs1)CC2.O=C(O)C(F)(F)F", "Percent Effect": -1.329}
{"molecule": "c1cnnc(N2CCC(c3nnc(Cn4ccnc4)n3C3CC3)CC2)c1", "Percent Effect": -16.04}
{"molecule": "O=C(Cc1ccsc1)N1C[C@@H]2COC[C@]2(COc2cccnc2)C1", "Percent Effect": 95.21}
{"molecule": "Cc1ccc(Nc2nccc(C3CCN(C(=O)CO)C3)n2)nc1", "note": "(stereo not given)", "Percent Effect": 147.3}
{"molecule": "COc1nccnc1N1CCN(Cc2ccc3c(c2)OCO3)C(=O)C1", "Percent Effect": -4.11}
{"molecule": "COc1ccnc(N2CCN(C(=O)Cc3ccc(C)s3)CC2)n1", "Percent Effect": 0.2283}
{"molecule": "O=C(CCC1CCCC1)N1CCC(O)(C(F)(F)F)C1", "note": "(stereo not given)", "Percent Effect": -0.53}
{"molecule": "Cc1cc(C(=O)O)cc(S(=O)(=O)Nc2ccc3c(c2)OCO3)c1C", "Percent Effect": 13.44}
{"molecule": "COc1ccc(CN(C)C(=O)NC(C)c2nncn2C)cc1F", "note": "(stereo not given)", "Percent Effect": -30.44}
